Holding throughout (type): functional
Assay [1] deals with Plasmodium falciparum. Description: GSK_TCMDC: Inhibition of Plasmodium falciparum 3D7 in whole red blood cells, using parasite LDH activity as an index of growth. Test compounds present at 2uM.
Assay [2] has as its system Plasmodium falciparum. Description: GSK_TCMDC: Inhibition of Plasmodium falciparum Dd2 in whole red blood cells, using parasite LDH activity as an index of growth. Test compounds present at 2uM.
Assay [3] concerns HepG2. The experiment in a line: GSK_TCMDC: Percent inhibition of human HepG2 cell line. Test compounds present at 10uM.

Take `Br.CC(C)(C)c1ccc(OCCCON2C(=N)N=C(N)NC2(C)C)c(C(C)(C)C)c1`: the Inhibition amounted to 93% in assay [1], 97% in assay [2] and 64% in assay [3].
In the case of `CCN(CC)CCOC(=O)c1ccc(NC(=O)c2cc(-c3ccc(C)cc3)nc3ccccc23)cc1.Cl`, the figures for the Inhibition in assay [1], in assay [2] and in assay [3] were 97%, 12% and 22%, respectively.
As for `Cc1[nH]c(C)c(-c2ccc(-c3ccc4c(c3)OCO4)nc2)c(=O)c1Br`, the figures for the Inhibition in assay [1], in assay [2] and in assay [3] were 96%, 96% and 0%, respectively.
As for `COc1ccc(-n2nc(C)cc2C(=O)NCc2ccc(-c3c(C)noc3C)cc2)cc1`, the Inhibition in assay [1] was found to be 100%; in assay [2], 92%; in assay [3], 3%.
Take `O=C(CSc1nnc(O)n1Cc1ccccc1)Nc1ccccc1-c1ccccc1`: the results for the Inhibition in assay [1], in assay [2] and in assay [3] were 89%, 36% and 0%, respectively.
For `CN(C)CCN(C)Cc1cccc(-c2ccc3c(Nc4ccc(F)cc4Cl)ccnc3c2)c1`, the Inhibition in assay [1] was found to be 100%; in assay [2], 100%; in assay [3] it was 53%.
For `Cc1cc(N(C)C)nc(Nc2ccc(NC(=O)c3cccc(F)c3)cc2)n1`, the values for the Inhibition in assay [1], in assay [2] and in assay [3] were 100%, 62% and 0%, respectively.
For `COc1ccc(Cl)cc1N1CCN(CCCNC(=O)c2ccc(-c3nc4cc(Cl)c(Cl)cc4[nH]3)c(C)c2)CC1` the same measures were 100%, 0% and 4%.
As for `COc1ccc(NC(=O)[C@H](Cc2ccccc2)Nc2cc(C)nc(NCCc3cccnc3)n2)cc1.O=C(O)C(F)(F)F`, the Inhibition was determined as 98% in assay [1], 5% in assay [2] and 11% in assay [3].
Consider `CC(C)COc1ccc2ccccc2c1CNCCCCCCNCc1c(OCC(C)C)ccc2ccccc12.CS(=O)(=O)O`, for which the Inhibition in assay [1] was determined as 90%; in assay [2] it was 95%; in assay [3], 99%.
For `CCN(CCCN1CCCCC1)c1cc(C)nc(Nc2ccc(C(C)C)cc2)n1.O=C(O)C(F)(F)F` the same measures were 100%, 51% and 34%.
With `Cc1cc(=NN=Cc2cccc(Cl)c2)c2ccccc2[nH]1`, the results for the Inhibition in assay [1], in assay [2] and in assay [3] were 100%, 100% and 22%, respectively.
`O=C(/C=C/c1ccc(-c2ccccc2)cc1)NCCCCCN1CCC(c2c[nH]c3ccccc23)CC1`: the values for the Inhibition in assay [1], in assay [2] and in assay [3] were 97%, 23% and 91%, respectively.
For `COc1ccc(NC(=O)c2ccc(-c3cc(NC(=O)c4ccnc(N5CCCC5)c4)ccc3C)s2)cc1N1CCN(C)CC1.O=C(O)C(F)(F)F`, in that order: 100%, 100% and 15%.
Turning to `CC(=O)Nc1cccc(NC(=O)CSc2ccc(-c3nc4ccccc4[nH]3)cn2)c1`, the Inhibition in assay [1] was found to be 97%; in assay [2], 73%; in assay [3], 22%.
As for `COc1ccc(S(=O)(=O)NCCCC2CCN(CCCCCNC(=O)C=Cc3ccc(Cl)c(Cl)c3)CC2)cc1`, the Inhibition in assay [1] came to 85%; in assay [2], 12%; in assay [3] it was 24%.
As to `O=C(Nc1cccc(-c2nn3ccccc3c2-c2ccnc(Nc3cccc(F)c3)n2)c1)c1c(F)ccc(F)c1Cl`, the Inhibition in assay [1] is listed as 93%; in assay [2], 38%; in assay [3] it was 41%.
With `COc1ccc(C2(CNCC(O)c3cccc([N+](=O)[O-])c3)CCCC2)cc1OC` (stereo not given), the results for the Inhibition in assay [1], in assay [2] and in assay [3] were 93%, 85% and 10%, respectively.
Regarding `COC(=O)C(NC(=O)NC1CCN(c2ccnc(Nc3ccc(F)cc3)n2)C1)c1ccccc1` (stereo not given), the Inhibition in assay [1] was 87%; in assay [2], 8%; in assay [3], 11%.
For `Cc1cccn2c(=O)c3cc(C(=O)NC(C)c4ccccc4)c(=N)n(CCc4ccccc4)c3nc12` (stereo not given) the same measures were 100%, 82% and 5%.
In the case of `CC(=O)Nc1sc(C)c(C)c1CN1CCc2ccccc2C1`, the Inhibition came to 93% in assay [1], 94% in assay [2] and 0% in assay [3].
Regarding `CC(C)c1ccc(NC(=O)c2cccc(CN3CCCN(Cc4cccc(O)c4)CC3)c2)cc1.O=C(O)C(F)(F)F`, the Inhibition came out at 97% in assay [1], 33% in assay [2] and 25% in assay [3].
For `NC(=O)c1sc(-n2cnc3ccccc32)cc1OCc1ccccc1[N+](=O)[O-]`, the Inhibition is reported as 99% in assay [1], 46% in assay [2] and 10% in assay [3].
For the compound `COc1cc(NC(=O)c2cc([N+](=O)[O-])ccc2NC(=O)CNC2CCCCC2C)cc(OC)c1` (stereo not given), the Inhibition in assay [1] worked out at 87%; in assay [2] it was 78%; in assay [3], 0%.
Consider `COc1cc(C)nc2ccc(NC(=O)c3ccc(C(=O)Nc4ccc5nc(C)cc(OC)c5c4)cc3)cc12`, for which the Inhibition is reported as 96% in assay [1], 72% in assay [2] and 27% in assay [3].
For `COc1cccc(-c2nn(C)c3sc(C(=O)Nc4cccnc4)cc23)c1` the same measures were 86%, 34% and 1%.
Turning to `CCCCCCCN1CCC(NC(=O)Nc2ccnc3ccc(OC)cc23)C(CO)C1.O=C(O)C(=O)O` (stereo not given), the Inhibition in assay [1] was 94%; in assay [2], 69%; in assay [3], 23%.
For the compound `Cc1cccc2nc(-c3cccc(-c4ccc(NC(=O)Nc5ccc(Cl)cc5)cc4)c3)[nH]c12`, the Inhibition is recorded as 100% in assay [1], 96% in assay [2] and 63% in assay [3].
Take `Cc1cc(C2NC(=O)c3ccccc3N2)c(C)n1-c1ccc2c(c1)OCO2` (stereo not given): the Inhibition in assay [1] amounted to 86%; in assay [2], 85%; in assay [3], 13%.
In the case of `CCCC1(NC[C@@H](O)[C@H](Cc2ccccc2)NC(=O)c2cc(NCC)cc(N3CCCCS3(=O)=O)c2)CCC1.Cl`, the Inhibition in assay [1] is reported as 100%; in assay [2] it was 86%; in assay [3] it was 0%.

The values are drawn from ChEMBL document CHEMBL1157539, “Thousands of chemical starting points for antimalarial lead identification” (Nature, 2010).
